About 410 targets per protein were measured; listed, in parts, are those with the strongest signals and a random draw of the rest.
Experiments:
Experiment in all cases: glycan array binding signal (z-score within array); higher = stronger binding
Conditions in all cases: glycan notation: IUPAC condensed, linker removed
[1] = molecular target: Fuc(a1-2)Gal(b1-3)[Fuc(a1-4)]GlcNAc(b1-2)Man(a1-3)[Fuc(a1-2)Gal(b1-3)[Fuc(a1-4)]GlcNAc(b1-2)Man(a1-6)]Man(b1-4)GlcNAc(b1-4)[Fuc(a1-6)]GlcNAc(b1-4)[Fuc(a1-6)]GlcNAc
Procedure, shortened: (§1)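 From the Consortium for Functional Glycomics database, 3228 arrays were curated, keeping only those whose protein sequence was available. Binding is given as a within-array Z-score averaged across arrays sharing a protein sequence and across linkers. Negative Z-scores can be read as non-binding.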

[2] = molecular target: Fuc(a1-2)Gal(b1-3)[Fuc(a1-4)]GlcNAc(b1-3)[Gal(b1-4)GlcNAc(b1-6)]Gal(b1-4)Glc
Procedure, shortened: as §1

[3] = molecular target: Fuc(a1-2)Gal(b1-4)Fuc(a1-3)]GlcNAc(b1-2)Man(a1-3)[Fuc(a1-2)Gal(b1-4)[Fuc(a1-3)]GlcNAc(b1-2)Man(a1-6)]Man(b1-4)GlcNAc(b1-4)GlcNAc
Procedure, shortened: as §1

[4] = molecular target: Fuc(a1-2)Gal(b1-4)[Fuc(a1-3)]GlcNAc(b1-3)Gal(b1-4)[Fuc(a1-3)]GlcNAc
Procedure, shortened: as §1

[5] = molecular target: Fuc(a1-2)[Gal(a1-3)]Gal(b1-3)GlcNAc(b1-2)Man(a1-3)[Fuc(a1-2)[Gal(a1-3)]Gal(b1-3)GlcNAc(b1-2)Man(a1-6)]Man(b1-4)GlcNAc(b1-4)[Fuc(a1-6)]GlcNAc
Procedure, shortened: as §1

[6] = molecular target: Fuc(a1-2)[Gal(a1-3)]Gal(b1-4)GlcNAc(b1-3)[Fuc(a1-2)[Gal(a1-3)]Gal(b1-4)GlcNAc(b1-6)]GalNAc
Procedure, shortened: as §1

[7] = molecular target: Fuc(a1-2)[GalNAc(a1-3)]Gal(b1-3)GalNAc(b1-3)Gal(a1-4)Gal(b1-4)Glc
Procedure, shortened: as §1

[8] = molecular target: Fuc(a1-2)[GalNAc(b1-3)]Gal
Procedure, shortened: as §1

[9] = molecular target: Fuc(a1-3)[Gal(b1-4)]GlcNAc(b1-3)Gal(b1-4)[Fuc(a1-3)]GlcNAc
Procedure, shortened: as §1

[10] = molecular target: Fuc(b1-3)GlcNAc
Procedure, shortened: as §1

[11] = molecular target: Gal(a1-3)Gal(b1-3)[Fuc(a1-4)]GlcNAc(b1-2)Man(a1-3)[Gal(a1-3)Gal(b1-3)[Fuc(a1-4)]GlcNAc(b1-2)Man(a1-6)]Man(b1-4)GlcNAc(b1-4)GlcNAc
Procedure, shortened: as §1

[12] = molecular target: Gal(a1-3)[Gal(a1-4)]Gal(b1-4)GlcNAc
Procedure, shortened: as §1

[13] = molecular target: Gal(b1-3)GlcNAc(b1-3)Gal(b1-4)GlcNAc(b1-2)Man(a1-3)[Gal(b1-3)GlcNAc(b1-3)Gal(b1-4)GlcNAc(b1-2)Man(a1-6)]Man(b1-4)GlcNAc(b1-4)GlcNAc
Procedure, shortened: as §1

[14] = molecular target: Gal(b1-3)[Fuc(a1-4)]GlcNAc(b1-2)Man(a1-3)[Gal(b1-3)[Fuc(a1-4)]GlcNAc(b1-2)Man(a1-6)]Man(b1-4)GlcNAc(b1-4)[Fuc(a1-6)]GlcNAc
Procedure, shortened: as §1

[15] = molecular target: Gal(b1-3)[GlcNAc(b1-6)]GalNAc
Procedure, shortened: as §1

[16] = molecular target: Gal(b1-4)GalNAc(a1-3)[Fuc(a1-2)]Gal(b1-4)GlcNAc
Procedure, shortened: as §1

[17] = molecular target: Gal(b1-4)GlcNAc(b1-2)Man(a1-3)[Gal(b1-4)GlcNAc(b1-2)Man(a1-6)]Man(b1-4)GlcNAc(b1-4)[Fuc(a1-6)]GlcNAc
Procedure, shortened: as §1

[18] = molecular target: Gal(b1-4)GlcNAc(b1-2)[Gal(b1-4)GlcNAc(b1-6)]Man(a1-6)[Gal(b1-4)GlcNAc(b1-2)Man(a1-3)]Man(b1-4)GlcNAc(b1-4)[Fuc(a1-6)]GlcNAc
Procedure, shortened: as §1

[19] = molecular target: Gal(b1-4)GlcNAc(b1-3)Gal(b1-4)GlcNAc
Procedure, shortened: as §1

[20] = molecular target: Gal(b1-4)GlcNAc(b1-3)Gal(b1-4)GlcNAc(b1-2)Man(a1-3)[Gal(b1-4)GlcNAc(b1-3)Gal(b1-4)GlcNAc(b1-2)Man(a1-6)]Man(b1-4)GlcNAc(b1-4)GlcNAc
Procedure, shortened: as §1

[21] = molecular target: Gal(b1-4)GlcNAc(b1-3)Gal(b1-4)GlcNAc(b1-3)Gal(b1-4)GlcNAc(b1-3)Gal(b1-4)GlcNAc(b1-3)Gal(b1-4)GlcNAc(b1-3)Gal(b1-4)GlcNAc(b1-2)Man(a1-3)[Gal(b1-4)GlcNAc(b1-3)Gal(b1-4)GlcNAc(b1-3)Gal(b1-4)GlcNAc(b1-3)Gal(b1-4)GlcNAc(b1-3)Gal(b1-4)GlcNAc(b1-3)Gal(b1-4)GlcNAc(b1-2)Man(a1-6)]Man(b1-4)GlcNAc(b1-4)GlcNAc
Procedure, shortened: as §1

[22] = molecular target: Gal(b1-4)GlcNAc(b1-3)Gal(b1-4)GlcNAc(b1-3)[Gal(b1-4)GlcNAc(b1-3)Gal(b1-4)GlcNAc(b1-6)]GalNAc
Procedure, shortened: as §1

[23] = molecular target: Gal(b1-4)GlcNAc(b1-3)GalNAc
Procedure, shortened: as §1

[24] = molecular target: Gal3S6S(b1-4)GlcNAc6S
Procedure, shortened: as §1

[25] = molecular target: GalNAc(a1-3)GalNAc
Procedure, shortened: as §1

[26] = molecular target: GalNAc3S(b1-4)GlcNAc3S
Procedure, shortened: as §1

[27] = molecular target: GalNAc4S6S(b1-4)GlcNAc
Procedure, shortened: as §1

[28] = molecular target: Glc(a1-6)Glc(a1-6)Glc
Procedure, shortened: as §1

[29] = molecular target: GlcA(b1-6)Gal
Procedure, shortened: as §1

[30] = molecular target: GlcA3S(b1-3)Gal(b1-4)GlcNAc(b1-3)Gal(b1-4)Glc
Procedure, shortened: as §1

B1: XTP3-B-MRH1 (Homo sapiens), Q96DZ1 (protein)
chain: LLEPLFKQSSCSYRIESYWTYEVCHGKHIRQYHEEKETGQKINIHEYYLGNMLAKNLLFEKEREAEEKEKSNEIPTKNIEGQMTPYYPVGMGNGTPCSLKQNRPRSSTVMYICHPESKHEILSVAEVTTCEYEVVILTPLLCSHPKYRFRA
glycan array binding signal (z-score) [1]: 0.479
glycan array binding signal (z-score) [2]: 0.735
glycan array binding signal (z-score) [3]: 3.43
glycan array binding signal (z-score) [4]: 0.249
glycan array binding signal (z-score) [5]: -0.029
glycan array binding signal (z-score) [6]: 0.358
glycan array binding signal (z-score) [7]: -0.49
glycan array binding signal (z-score) [8]: -1.01
glycan array binding signal (z-score) [9]: 4.25
glycan array binding signal (z-score) [10]: 0.382
glycan array binding signal (z-score) [11]: -0.237
glycan array binding signal (z-score) [12]: -0.853
glycan array binding signal (z-score) [13]: 0.941
glycan array binding signal (z-score) [14]: -0.731
glycan array binding signal (z-score) [15]: -0.389
glycan array binding signal (z-score) [16]: -0.41
glycan array binding signal (z-score) [17]: -0.184
glycan array binding signal (z-score) [18]: 1.61
glycan array binding signal (z-score) [19]: 2.97
glycan array binding signal (z-score) [20]: 3.79
glycan array binding signal (z-score) [21]: 0.082
glycan array binding signal (z-score) [22]: 1.07
glycan array binding signal (z-score) [23]: -0.205
glycan array binding signal (z-score) [24]: -0.392
glycan array binding signal (z-score) [25]: 3.12
glycan array binding signal (z-score) [26]: 3.07
glycan array binding signal (z-score) [27]: -0.682
glycan array binding signal (z-score) [28]: -0.837
glycan array binding signal (z-score) [29]: 0.841
glycan array binding signal (z-score) [30]: -0.47

Reference: the supplement of paper PMC8728848
